# Source: PubChem
# beta cell repl – inducers of MIN6 beta-cell proliferation, primary screen, ATP luminescence, uHTS | proliferation, % at 10 µM | hit rate 0.29% among 330,000 | MIN6 cells proliferation, ATPlite luminescence, 48 h; cells starved in 0.2% serum; 100% = growth in 10% serum;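 active means compounds whose signal lies at least 3.5 SD above the mean of all wells on their plate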;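 further: 0% = DMSO-treated cells in low-serum medium and 100% = 10% serum control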
# Cardio protect – cardioprotection against H2O2-induced cell death, primary screen, uHTS, H9c2 cells, ATPLite luminescence; AID 588492, 2011; H9c2 cardiomyocytes, H2O2 injury protection, 2 h; protection from H2O2 cell death, % at 20 µM; hit rate 0.63% among 360,000;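 active means compounds giving at least 50% protection of heart cells from peroxide-induced death in the single-dose screen, raw or plate-pattern-corrected value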;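 further: 0% = DMSO wells with peroxide and 100% = DMSO wells without peroxide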
# p-CIP stab down – p/CIP-EGFP fusion destabilizers, primary screen, fluorescence, F442A cells | AID 1984, 2009 | 16 h | hit rate 0.01% among 290,000 | decrease of EGFP signal, % at 10 µM;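 active means EGFP signal decrease of at least 30% at 10 µM or well 3 SD below plate mean, unless failing retest; inactive means the rest, including hits failing retest or dose response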
# Yeast superoxide – reduction of superoxide in aged yeast, primary screen, HTS; S. cerevisiae aged cells, superoxide DHE fluorescence; stronger effect = lower value; superoxide response (% of plate mean), % at 10 µM; hit rate 0.18% among 330,000;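 active means superoxide response under a set limit, about three screen SD below normal, cut at about 65% in these data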;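 further: yeast aged for seven days with compound at 30 °C before DHE staining; 100% = average MFI of all compound-treated wells on the plate with controls excluded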
# V-ATPase pHluor – regulators of yeast V-ATPase proton pumping, primary screen, pHLuorin cytosolic pH fluorescence; S. cerevisiae; response, % at 10 µM; hit rate 0.37% among 350,000; AID 504577, 2011; in the data active means response mostly above about 7.3%, no sharp cut-off; inactive means mostly below about 5.4%; further: actives read high
# HSV augment – enhancers of HSV replication in host cells, fold increase, host cell viability; AID 1956, 2009; maximum fold increase; HSV replication augmentation in cells; hit rate 0.005% among 220,000; in the data active means maximum fold increase above about 1.5; tested in PC3 cells
# Numbers without * were called inactive; i = inactive; . = not tested or not shown. Hits are enriched below; roughly 1.4% of the tested compounds scored in any of these assays.
SMILES,beta cell repl,Cardio protect,p-CIP stab down,Yeast superoxide,V-ATPase pHluor,HSV augment
COC(=O)C1=C(CCc2ccccc2)NC(=O)NC1c1ccc([N+](=O)[O-])cc1 (configuration not stated),-2.7,1.0,.,92.7,3.5,i
O=C(Nc1cccc(N2C(=O)C=CC2=O)c1)c1cccs1,-7.0,-11.4,.,98.0,4.7,.
COc1cc(-c2cc(NC=O)c3ncc(-c4ccccc4)n3c2)cc(OC)c1OC,.,96.0*,.,.,.,.
COc1cccc(-c2cnc3c(NC=O)cc(-c4cc(C)c(O)c(C)c4)cn23)c1,.,66.6*,.,.,.,.
COc1ccc(-c2cc(NC=O)c3ncc(-c4ccc(C(C)=O)cc4)n3c2)cc1OC,.,47.4,.,.,.,.
O=C(CSc1nc2[nH]ncc2c(=O)n1-c1ccccc1)c1ccc2c(c1)OCCO2,-0.8,45.7*,-11.6,110.3,2.4,i
COC(=O)C(N)Cc1ccc(Cl)cc1 (configuration not stated),-1.1,12.0,.,91.9,4.7,.
CC(=O)c1ccc(S(=O)(=O)N2CCN(C(=O)CSC(=S)N3CCCC3)CC2)cc1,1.3,-2.4,.,94.2,0.7,.
O=C(C[C@H]1C/C=C\CC[C@H](Cc2ccc(F)cc2)C(=O)O[C@@H](c2ccccc2)CNC1=O)N[C@H](CO)Cc1ccccc1,-5.5,50.7*,.,87.4,-5.6,.
CCOC(=O)N1CCN(C(=O)CSc2nc3c(cnn3-c3ccc(C)cc3)c(=O)[nH]2)CC1,3.7,51.2*,-17.6,96.2,4.6,i
Cc1cc(C)cc(OCC(=O)Nc2cccc(-c3nc4ncccc4o3)c2)c1,-1.5,101.7*,-11.1,98.3,0.5,i
Cc1ccc(Nc2nc(N)[nH]c(=O)c2N=O)cc1,-0.3,51.9*,-0.5,89.9,-0.6,i
N#C/C(=C\Nc1ccc2c(c1)OCCO2)c1nc2ccccc2[nH]1,-3.8,81.5*,-14.8,91.5,0.4,i
O=c1c(Cc2c(F)cccc2Cl)c(O)ccn1CCc1c[nH]c2ccccc12,-1.2,0.2,1.6,113.0,0.8,i
COc1cc(C2c3c(oc4ccccc4c3=O)C(=O)N2c2ccc(C)cn2)ccc1O (configuration not stated),1.0,63.4*,1.3,90.2,-0.1,i
COc1ccc(CC(=O)OCC(=O)Nc2ccc3[nH]c(=O)[nH]c3c2)cc1OC,.,4.3,.,.,-2.5,.
O=C(COc1ccc(Cl)cc1)N/N=C/c1cccc2cccnc12,-6.3,37.9,-3.4,99.5,-0.5,.
CC(C)[C@H](NC(=O)c1ccccc1F)C(=O)NC1CCCCC1,-0.7,-0.3,.,93.2,-1.4,.
CCN1CCN(c2sc(S(=O)(=O)CC)nc2S(=O)(=O)c2ccc(C)cc2)CC1,.,11.9,.,.,.,.
Cc1cc(C)nc(NC(=O)c2cc(-c3ccc4c(c3)OCO4)nc3ccccc23)c1,-1.5,3.8,-1.4,85.9,13.9*,.
O=C1C=CC(=Nc2cccc3c2C(=O)c2ccccc2-3)O1,.,-1.8,.,.,10.7*,.
Cc1ccc(O)c(NC(=O)CSc2n[nH]c(-c3ccccc3)n2)c1,-4.5,-8.1,-17.5,105.9,-2.3,.
COc1ccc(OCC(=O)N/N=C/c2cccc3cccnc23)cc1,-2.7,68.2*,-5.5,100.7,-2.8,.
COc1cc(OC)c2ccc(=O)oc2c1C(CC(=O)N1CCN(c2ccccc2)CC1)c1ccc2c(c1)OCO2 (configuration not stated),-7.1,69.5*,-9.8,91.4,-2.1,i
COc1cc(CC(=O)OCC(=O)c2ccc[nH]2)cc(OC)c1OC,-5.0,-2.7,.,81.0,-3.6,.
SMILES,beta cell repl,Cardio protect,p-CIP stab down,Yeast superoxide,V-ATPase pHluor,HSV augment
CCCCNC(=O)CC1N=C2c3ccccc3N=C(SCC(=O)Nc3cccc(OC)c3)N2C1=O (configuration not stated),-2.7,3.2,-5.2,85.4,9.3,i
COc1ccc(CCC(=O)NCCS(=O)(=O)N2CCN(c3ccccc3OC)CC2)cc1,0.5,38.5,-8.1,88.6,-2.3,.
CCN1C(=O)[C@H]2[C@@H](c3ccc(C)cc3)N3C(=O)N(c4cccc(Br)c4)C(=O)[C@@]3(Cc3ccccc3)[C@H]2C1=O,-3.0,3.7,.,108.7,13.3*,.
C=CCN=c1scc(C)n1/N=C/c1ccc(O)c(O)c1,-5.3,65.2*,5.7,103.0,-0.1,i
CN(Cc1ccccc1)c1ncc(C=O)s1,3.4,0.0,4.2,100.9,1.9,i
Cc1cccc(Cn2c(C(=O)OC(C)C)cc3c2ccn3C)c1,-3.3,0.6,-11.6,103.7,-1.4,i
CCCCNC(=O)CC1N=C2c3ccccc3N=C(SCC(=O)Nc3ccc(OC)cc3)N2C1=O (configuration not stated),-2.3,-0.1,45.9*,95.2,7.8,i
Cc1ccc(N(C(=O)c2csnn2)C(C(=O)NC2CCCCC2)c2cccnc2)cc1 (configuration not stated),1.1,-1.4,-8.3,102.9,3.1,.
COc1ccc(NC2CCCCC2NS(=O)(=O)c2ccc(C)cc2)cc1 (configuration not stated),-1.7,-2.0,0.4,92.0,21.0*,.
C=CCn1c(O)c(N=NC(=S)Nc2ccc(OC)cc2)c2ccccc21,.,56.5*,2.1,107.3,-5.5,i
C/C(=N\Nc1ncnc2sc(C)c(C)c12)c1ccccn1,-3.9,17.1,-515.8,35.8*,69.6*,.
Cc1ccc(C)c(C(=O)COC(=O)C2CCN(c3ccc(C(F)(F)F)cn3)CC2)c1,-3.0,-4.2,.,107.1,0.1,.
CCCCn1nc(NC(=O)c2cccs2)c2cc3cc(OC)ccc3nc21,-4.1,62.5*,1.2,93.4,-3.5,i
COc1ccc(-n2nc(C(=O)NCC(=O)Nc3cc(OC)c(OC)c(OC)c3)c3ccccc3c2=O)cc1Cl,0.9,58.1*,-5.7,112.5,0.1,.
O=c1ccc(N=Nc2ccccc2)ccc1O,.,46.9,-0.3,102.0,44.1*,i
CCC(O)(C(=O)Nc1ccccc1C(F)(F)F)c1ccccc1OC (configuration not stated),-3.1,10.0,.,126.4,-5.2,.
Cc1c(NS(=O)(=O)c2cccc(C(=O)Nc3cccc(F)c3)c2)c(=O)n(-c2ccccc2)n1C,-5.5,-3.0,.,.,-6.9,.
COc1cc(-c2cc(NC=O)c3ncc(-c4ccc(C(C)=O)cc4)n3c2)cc(OC)c1OC,.,81.4*,.,.,.,.
Cc1cccc2nc(COc3ccc(Cl)c4cccnc34)cn12,-2.1,17.0,-1.3,97.8,-0.9,i
